Inconclusive results are not listed. Entries that show only a call come without a potency. Active and inactive are the calls of the source. The call rests on the fitted dose curve; in most records, active means well fitted cell-killing curve with a large enough effect; inconclusive means small, poorly fitted or top-dose-only effect; inactive means flat fitted curve, though single readings scatter.

The nature of the assay: Compound cytotoxicity measured by an ATP content assay as a counter-screen for lead compounds in human iPSC derived neural progenitor cells (hNPCs). Particulars: human iPSC-derived NPC viability, ATP luminescence; series mostly up to 46.1 µM. Here is the method:
National Center for Advancing Translational Sciences [NCATS] Johns Hopkins University School of Medicine Florida State University Assay Overview: Many compounds can cause cytotoxicity at high compound concentrations. […] The compound cytotoxicity may also cause side effects or toxicity in human. Thus, the compound cytotoxicity needs to be measured in each cell type and each compound incubation time - same as these in the compound screening assay. The compound cytotoxicity can be measured by cell viability assays such as the ATP content assay. We use an ATP content assay kit for cell viability measurement. It measures ATP content (level) in human iPSC derived neural progenitor cells (hNPCs) using a luminescence readout that is proportional to viable cell numbers. Decrease in the luminescence signal after the compound treatment indicates reduced cell viability and cell death caused by compound treatment.
Assay Protocol Summary: The medium for hNPCs consists of DMEM/F12, N2 supplement (ThermoFisher, Cat.# 17502048), NEAA (ThermoFisher, Cat. # 11140050), 2 ug/ml heparin, 2 uM cyclopamine, and B27 (ThermoFisher, Cat. # 17504044). The ATP content assay kit (PerkinElmer, Cat.# 6016731) was used to determine cell viability. The reagent was reconstituted and prepared as described by the manufacturer. Cells were seeded in 384- or 1536-well assay plates and cultured at 37 C with 5% CO2 for 16 to 20 hours. The typical cell seeding density in the 1536-well plate assay is 350 cells/well in 3 ul medium for hNPCs in the tissue cultured treated/PDL coated plates. Compounds were added to cells and incubated for a specific time such as 6, 24, or 72 hours before addition of the reagent mixture of the ATP content assay kit at 1:1 ratio. After incubation at room temperature for 10 minutes, the luminescence intensity in assay plates was measured using a ViewLux plate reader (PerkinElmer). […] The percentage inhibitions of the decreased cell viability by small molecules were then calculated that indicate compound cytotoxicity.
On the technique in general: Counterscreens check selectivity or assay interference.
`CO[C@H]1C(=O)[C@]2(C)[C@@H](OC)C[C@H]3OC[C@@]3(OC(C)=O)[C@H]2[C@H](OC(=O)c2ccccc2)[C@]2(O)C[C@H](OC(=O)[C@H](O)[C@@H](NC(=O)OC(C)(C)C)c3ccccc3)C(C)=C1C2(C)C`: the Potency result was “inactive”.

Regarding `C[C@H](NC(=O)C(=O)Nc1ccccc1C(C)(C)C)C(=O)N[C@@H](CC(=O)O)C(=O)COc1c(F)c(F)cc(F)c1F`, the Potency result was “inactive”.

As for `CN(C)c1ccc2cc(C(=O)N[C@@H](CCCN=C(N)CCl)C(=O)NCc3ccccc3)ccc2c1`, the Potency result was “inactive”.

Take `Nc1nc2ccc([N+](=O)[O-])cc2s1`: the Potency result was “inactive”.

Take `O[C@@H](COc1cccc2ncccc12)CN1CCN(C2c3ccccc3[C@@H]3[C@H](c4ccccc42)C3(F)F)CC1` (stereo not given in full): the Potency result was “inactive”.

As for `CNC1[C@H](O)C(O[C@@H]2C(O)C(O[C@H]3O[C@H]([C@@H](C)NC)CC[C@H]3N)[C@@H](N)C[C@H]2N)OC[C@]1(C)O` (stereo not given in full), the Potency entry is “inactive”.

For `OCc1ccc(-c2ccc(-c3ccc(CO)s3)o2)s1`, the Potency was 10.9 µM (active).

Consider `O=C1NC(=O)C(=Cc2ccc(-c3ccc(F)cc3)o2)S1`, for which the Potency entry is “inactive”.

Take `COc1ccc2nc(NC(=O)Nc3ccccc3)sc2c1`: the Potency was 7.74 µM (active).

`N[C@H](CSC(c1ccccc1)(c1ccccc1)c1ccccc1)C(=O)O`: the Potency entry is “inactive”.

Take `Cc1cc(O)c2c(c1)C(=O)c1cc(O)cc(O)c1C2=O`: the Potency entry was “inactive”.

On to `CCCCCCOc1ccccc1C(N)=O`, for which the Potency result was “inactive”.

As for `O=C(O)c1ccccc1NCCc1ccccc1`, the Potency entry is “inactive”.

On to `CC(=O)Nc1ccc([C@H](C)C(=O)Nc2ncc(C(C)C)s2)cc1`, for which the Potency entry is “inactive”.

In the case of `COc1ccc(-c2cc(=O)c3c(O)cc(O)cc3o2)cc1O`, the Potency entry was “inactive”.

As for `Cc1csc(NC(=O)c2sc3nc4c(c(C(F)(F)F)c3c2N)CCC4)n1`, the Potency was 1.95 µM (active).

Take `O=C1C[C@@H](c2ccc(O)cc2)Oc2cc(O)cc(O)c21`: the Potency entry is “inactive”.

For `O=C(O)[C@H](CC(=O)N1C[C@@H]2CCCC[C@H]2C1)Cc1ccccc1`, the Potency entry is “inactive”.

Turning to `O=C(Nc1ccc(C(=O)O)c(O)c1)c1ccccc1`, the Potency result is “inactive”.

On to `C=CCCCCCCCCC(=O)O`, for which the Potency entry was “inactive”.

As to `CCCS(=O)c1ccc2nc(NC(=O)OC)[nH]c2c1` (stereo not given), the Potency entry is “inactive”.

Consider `CC(C)OC(=O)CCCC=CC[C@@H]1[C@H](C=C[C@@H](O)COc2cccc(C(F)(F)F)c2)[C@H](O)C[C@@H]1O`, for which the Potency result is “inactive”.

`C[C@@H](N)c1ccc(C(=O)Nc2ccnc3[nH]ccc23)cc1`: the Potency entry is “inactive”.

As for `O=C(/C=C/c1ccc(O)cc1)c1ccc(O)cc1O`, the Potency entry is “inactive”.

Take `COCCn1c2c([n+](Cc3cnccn3)c1C)C(=O)c1ccccc1C2=O`: the Potency is 0.69 µM (active).

Turning to `O=C(Nc1cc2cc[nH]c2cn1)c1ccccc1`, the Potency is 0.346 µM (active).

As to `CC=CC[C@@H](C)C(=O)[C@H]1C(=O)N[C@@H](C(C)C)C(=O)N(C)CC(=O)N(C)[C@@H](CC(C)C)C(=O)N[C@@H](C(C)C)C(=O)N(C)[C@@H](CC(C)C)C(=O)N[C@@H](C)C(=O)N[C@H](C)C(=O)N(C)[C@@H](CC(C)C)C(=O)N(C)[C@@H](CC(C)C)C(=O)N(C)[C@@H](C(C)C)C(=O)N1C`, the Potency entry was “inactive”.

For the molecule `O=C(O)[C@@H](c1ccc(OCc2ccc3ccccc3n2)cc1)C1CCCC1`, the Potency entry was “inactive”.

For `Nc1ncnc2c1ncn2[C@@H]1O[C@@H](CO)[C@H](O)[C@H]1O`, the Potency entry is “inactive”.

For `[O-][n+]1ccccc1SSc1cccc[n+]1[O-]`, the Potency was 0.112 µM (active).

As to `Oc1ccc(/C=C/c2cc(O)cc(O)c2)cc1`, the Potency is 9.75 µM (active).

With `COc1ccnc2c1CCCCC2S(=O)c1nc2ccccc2[nH]1` (stereo not given), the Potency result was “inactive”.

Regarding `O=C1c2ccccc2C(=O)c2c1ccc(O)c2O`, the Potency entry was “inactive”.

As for `O=C1c2ccccc2-[n+]2ccc3c([nH]c4ccccc43)c21`, the Potency was 2.18 µM (active).

For `O=C(O)CCC(=O)c1ccc(-c2ccccc2)cc1`, the Potency result was “inactive”.

With `Cc1cccc(C#Cc2ccccc2)n1`, the Potency was 9.75 µM (active).

As to `CC(C)(C)COc1ccc(-n2cc(C(=O)O)cn2)cc1C#N`, the Potency result was “inactive”.

`Cc1cc(O)c2ccccc2c1O`: the Potency is 4.89 µM (active).

On to `CC1=C(CO)C(=O)O[C@@H]([C@@H](C)[C@H]2CC[C@H]3[C@@H]4C[C@H]5O[C@]56[C@@H](O)C=CC(=O)[C@]6(C)[C@@H]4CC[C@]23C)C1`, for which the Potency result is “inactive”.

Take `CN(C)c1cc(NC(=O)CNC(C)(C)C)c(O)c2c1C[C@@H]1C[C@H]3[C@H](N(C)C)C(=O)C(C(N)=O)=C(O)[C@@]3(O)C(=O)C1=C2O`: the Potency result was “inactive”.
